Experimental findings from the supplement of paper PMC13380429 are described below.

Assay [1] deals with Vero E6 infected with SARS-CoV-2. In words: morphology score (similarity to uninfected cells); higher = more like uninfected cells. The settings on record: 24 h.
For assay [2] the test system is unchanged. In words: SARS-CoV-2 infection rate relative to infected DMSO; higher = more infection, active = 60 or less. The conditions noted are these: 24 h.

On to `COCC1(CO)C(=O)C2CCN1CC2` (configuration not stated) (10 µM), for which the morphology score in assay [1] was 0.212. In addition, the SARS-CoV-2 infection rate in assay [2] was 80.5% (inactive).
Turning to `O=C(N[C@@H]1Cc2ccccc2N(C[C@@H](O)CO)C1=O)c1cc2cc(Cl)sc2[nH]1` (10 µM), in assay [1], the morphology score was -0.155. In assay [2], the SARS-CoV-2 infection rate was 105% (inactive).
Compound `Cc1ccc(S(=O)(=O)NC(=O)NN2CC3CCCC3C2)cc1` (configuration not stated) [gliclazide] (10 µM) had a morphology score in assay [1] of 0.0635. Besides, the SARS-CoV-2 infection rate in assay [2] is 106% (inactive).
For `CC(=O)N1CCC(C(=O)N(CCCN2CCC(Cc3ccc(C(N)=O)cc3)CC2)c2ccc(C)c(Cl)c2)CC1` (10 µM) the same measures were 0.0284 and 107% (inactive).
`COc1cc(C(=O)NCC2(N(C)C)CCCC2)cc(OC)c1OCc1ccccc1` (10 µM) returned a morphology score in assay [1] of 0.334. Further, the SARS-CoV-2 infection rate in assay [2] is 77.5% (inactive).
`OC[C@H]1O[C@H](O[C@H]2O[C@H](CO)[C@@H](O)[C@H](O)[C@H]2O)[C@H](O)[C@@H](O)[C@@H]1O` [cabaletta] (10 µM) returned a morphology score in assay [1] of -0.0856. Also, in assay [2], the SARS-CoV-2 infection rate was 104% (inactive).
In assay [1], `O=c1c(-c2ccccc2)c1-c1ccccc1` [diphencyprone] (10 µM) had a morphology score of -0.0547. Besides, the SARS-CoV-2 infection rate in assay [2] is 100% (inactive).
In the case of `Cc1nc(Nc2ncc(C(=O)Nc3c(C)cccc3Cl)s2)cc(N2CCN(CCO)CC2)n1` [dasatinib] (0.833333 µM), the morphology score in assay [1] was -0.0371. Also, the SARS-CoV-2 infection rate in assay [2] is 95.5% (inactive).
Turning to `CCN(CC)CC1CCCCN1CC(=O)N1c2ccccc2C(=O)Nc2cccnc21` (configuration not stated) [otenzepad] (10 µM), in assay [1], the morphology score was determined as 0.171. For the same compound, in assay [2], the SARS-CoV-2 infection rate is 94.5% (inactive).
For `CC1(C)[C@H](C(=O)O)N2C(=O)C[C@H]2S1(=O)=O` [sulbactam] (10 µM) the same measures were 0.0596 and 113% (inactive).
The matching figures for `Clc1cccc(Cl)c1NC1=NCCN1` [clonidine] (10 µM): 0.0616 and 100% (inactive).
`COC(=O)C1=C(C)NC(C)=C(C(=O)O[C@H]2CCN(Cc3ccccc3)C2)[C@H]1c1cccc([N+](=O)[O-])c1` [barnidipine] (10 µM): in assay [1], the morphology score was -0.0592. Moreover, in assay [2], the SARS-CoV-2 infection rate was 112% (inactive).
The matching figures for `CCn1c(=O)/c(=C2\Sc3ccccc3N2C)s/c1=C\c1cccc[n+]1CC` (10 µM): 0.136 and 106% (inactive).
For `Cc1cc(C(=CNc2ccc(Cl)cc2)C(=O)Nc2ccc(Cl)cc2)on1` (10 µM) the same measures were 0.005 and 103% (inactive).
`COC(=O)Nc1ccc2[nH]cc(CCNC(C)=O)c2c1` (10 µM): in assay [1], the morphology score stood at 0.0711. Besides, the SARS-CoV-2 infection rate in assay [2] is 108% (inactive).
The compound `CN(C(=O)Cc1ccc(Cl)c(Cl)c1)[C@H](CN1CCCC1)c1ccccc1` (10 µM) yielded a morphology score in assay [1] of 0.793. Besides, the SARS-CoV-2 infection rate in assay [2] is 21.5% (active).
The compound `c1ccc(-c2oc3ncnc(NC[C@@H]4CCCO4)c3c2-c2ccccc2)cc1` (10 µM) showed a morphology score in assay [1] of 0.0044. Besides, the SARS-CoV-2 infection rate in assay [2] was 106% (inactive).
In the case of `Cc1cc(Nc2ccc(NC(=O)c3ccc(Nc4ccnc5ccccc45)cc3)cc2)nc(N)n1` (0.833333 µM), the morphology score in assay [1] is -0.0128. Further, the SARS-CoV-2 infection rate in assay [2] is 104% (inactive).
In assay [1], `Oc1c(I)cc(Cl)c2cccnc12` [clioquinol] (10 µM) came in with a morphology score of 0.127. Moreover, the SARS-CoV-2 infection rate in assay [2] is 90% (inactive).
For `CN1c2cc3c(cc2N=C(c2ccc(C(=O)O)cc2)c2ccccc21)C(C)(C)CCC3(C)C` (0.833333 µM), the morphology score in assay [1] was -0.141. Further, the SARS-CoV-2 infection rate in assay [2] is 107% (inactive).
In assay [1], `N=C(N)NCc1cccc(I)c1` [iobenguane] (10 µM) displayed a morphology score of 0.132. In assay [2], the SARS-CoV-2 infection rate was 100% (inactive).
For `Cc1ccc(C(=O)N(CCCN)[C@@H](c2nc3cc(Cl)ccc3c(=O)n2Cc2ccccc2)C(C)C)cc1` [ispinesib] (0.833333 µM) the same measures were -0.37 and 110% (inactive).
The compound `COc1ccc2c(c1)[C@]13CCCC[C@@H]1[C@H](C2)N(C)CC3` [dextromethorphan] (10 µM) returned a morphology score in assay [1] of -0.0426. For the same compound, in assay [2], the SARS-CoV-2 infection rate was 112% (inactive).
Turning to `CN1CCN(c2ccc3[nH]c(-c4ccc5[nH]c(-c6ccc(O)cc6)nc5c4)nc3c2)CC1` [pibenzimol] (10 µM), the morphology score in assay [1] came out at 0.0018. In addition, the SARS-CoV-2 infection rate in assay [2] is 110% (inactive).
In the case of `CCCN1CCC[C@@H]2Cc3nc(N)ncc3C[C@H]21` [quinelorane] (10 µM), the morphology score in assay [1] was 0.13. For the same compound, the SARS-CoV-2 infection rate in assay [2] was 106% (inactive).
Regarding `CC[C@]12C=CCN3CC[C@@]4(c5cc([C@@]6(C(=O)OC)C[C@@H]7C[C@@H](C(C)(F)F)CN(Cc8c6[nH]c6ccccc86)C7)c(OC)cc5N(C)[C@H]4[C@@](O)(C(=O)OC)[C@@H]1OC(C)=O)[C@@H]32` [Vinflunine Ditartrate] (10 µM), the morphology score in assay [1] was -0.12. Also, the SARS-CoV-2 infection rate in assay [2] was 105% (inactive).
Compound `C[N+]1([O-])[C@@H]2C[C@@H](OC(=O)[C@H](CO)c3ccccc3)C[C@H]1[C@@H]1O[C@@H]12` (some centres not stated) [scopolamine-N-oxide] (10 µM) returned a morphology score in assay [1] of 0.142. Further, the SARS-CoV-2 infection rate in assay [2] was 107% (inactive).
In assay [1], `O=C(Nc1cc(Cl)cc(Cl)c1O)c1c(O)c(Cl)cc(Cl)c1Cl` [oxyclozanide] (10 µM) displayed a morphology score of 0.0306. In assay [2], the SARS-CoV-2 infection rate was 113% (inactive).
On to `COc1cc(C[C@@H](CO)[C@H](CO)Cc2ccc(O)c(OC)c2)ccc1O` [secoisolariciresinol-(-)] (10 µM), for which, in assay [1], the morphology score is -0.0638. Further, the SARS-CoV-2 infection rate in assay [2] is 109% (inactive).
`Cc1c2oc3c(C)ccc(C(=O)N[C@@H]4C(=O)N[C@H](C(C)C)C(=O)N5CCC[C@H]5C(=O)N(C)CC(=O)N(C)[C@@H](C(C)C)C(=O)O[C@@H]4C)c3nc-2c(C(=O)N[C@@H]2C(=O)N[C@H](C(C)C)C(=O)N3CCC[C@H]3C(=O)N(C)CC(=O)N(C)[C@@H](C(C)C)C(=O)O[C@@H]2C)c(N)c1=O` [dactinomycin] (10 µM) registered a morphology score in assay [1] of -0.16. Also, the SARS-CoV-2 infection rate in assay [2] was 109% (inactive).
For `C[C@@H]1CC[C@@]2(OC1)O[C@H]1C[C@H]3[C@@H]4CC=C5C[C@@H](O)CC[C@]5(C)[C@H]4CC[C@]3(C)[C@H]1[C@@H]2C` [diosgenin] (10 µM) the same measures were 0.114 and 106% (inactive).
